Tests used:
Assay in all cases: PBM binding z-score (relative to random genomic background probes); higher = stronger binding; sequences stand for … in GC…GCGATTGACAGCGTAGAATGAAGG
[1] = test system: PPARg:RXRa DBDmut IVT, anti-RXR (DBD mutation: RXRa K156A/R161A, NR concentration 270 nM, RXRa partner concentration 90 nM)
How it was run: (§1)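 Binding z-scores take random background probes as their reference. They come from custom Agilent 4×180K protein-binding microarrays incubated 1 h with ligand-free nuclear receptor dimers, with antibodies against each partner (one per run) detecting binding. Scanned fluorescence was regression-normalized.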

[2] = test system: PPARg:RXRa IVT, anti-PPARg (NR concentration 270 nM, RXRa partner concentration 90 nM)
How it was run: as §1

[3] = test system: PPARg DBDmut:RXRa IVT, anti-PPARg (DBD mutation: PPARg1 K132A/R137A, NR concentration 270 nM, RXRa partner concentration 90 nM)
How it was run: as §1

[4] = test system: PPARg DBDmut IVT, anti-PPARg (DBD mutation: PPARg1 K132A/R137A, NR concentration 270 nM)
How it was run: as §1

[5] = test system: PPARg homodimer (NR concentration 180 nM)
How it was run: as §1

[6] = test system: PXR:RXRa (NR concentration 270 nM, RXRa partner concentration 90 nM)
How it was run: as §1

[7] = test system: PXR homodimer (NR concentration 270 nM)
How it was run: as §1

[8] = test system: RARa:RXR (NR concentration 270 nM, RXRa partner concentration 90 nM)
How it was run: as §1

[9] = test system: RARa homodimer (NR concentration 270 nM)
How it was run: as §1

[10] = test system: RARb:RXRa (NR concentration 270 nM, RXRa partner concentration 90 nM)
How it was run: as §1

Sequence	PBM binding z-score [1]	PBM binding z-score [2]	PBM binding z-score [3]	PBM binding z-score [4]	PBM binding z-score [5]	PBM binding z-score [6]	PBM binding z-score [7]	PBM binding z-score [8]	PBM binding z-score [9]	PBM binding z-score [10]
ATATGTAGGTTAAGGGTCATTTAGGTTGGTTCGC	7.27	7.94	3.6	3.31	3.63	5.37	2.03	5.61	2.42	3.61
CAAACTAGGTCACTGAGGTCAAAGTCCGTGCGTA	8.41	8.65	1.56	0.597	4.26	6.53	12.1	6.4	0.887	4.89
AATATTAGTTGACTTAGGGCAACCGATACGACGC	0.114	0.435	1.41	0.654	0.835	0.143	0.976	0.751	1.92	0.721
TCTCGGAGGACACGAAAGGACAGAGCTCGACATC	1.47	0.125	-0.295	-0.96	-0.288	-0.168	-0.334	0.0232	-0.282	2.03
TCTAGCAGGCGAGAGGGTCACTCAAGAGGTACGG	0.656	-0.139	-0.781	-0.425	0.125	1.47	-0.472	2.24	-0.11	1.81
TCCGCTAGGTCAACGATGGTCAGCTAATCTGCTA	3.72	3.71	-0.291	-0.242	0.617	1.19	-0.762	1.69	-0.297	4.13
TTACCAAGGTGAAGGTCGATGATCCCTCTGTAGA	1.53	3.14	-0.416	-0.0425	0.524	0.883	0.0636	1.36	0.0108	2.11
ATCTCTAGGTAACAAAGTTCAGTGAATGCCGAAC	3.03	3.03	1.17	0.837	1.24	2.36	2.09	1.61	0.834	2.4
AGAATGAGGTTACCAAAGATCAGGGGAACGCTTG	3.68	3.55	0.871	0.161	0.699	1.59	-0.0783	2.04	0.232	2.18
TCTTGTAGATCAAGCAGGTTAAGACAGCCTGAGT	1.59	0.85	0.703	0.0402	-0.449	0.414	0.135	0.668	-0.0996	0.151
TCATAAAGGTAAAGGTGAAAGTCGAACGATATGA	2.88	3.1	1.14	0.528	1.69	1.3	-0.127	2.37	0.551	2.66
TCGAGTAGGATAGTCGGGGCATTCAGCCAACATA	0.456	-0.749	-1.74	-1.22	-0.949	-0.303	-0.615	-0.363	-0.838	-0.448

— the supplement of paper PMC6555819
